Results reported in the supplement of paper PMC6555819.

Legend:
Assay in all cases: PBM binding z-score (relative to random genomic background probes); higher = stronger binding; sequences stand for … in GC…GCGATTGACAGCGTAGAATGAAGG
[1] = system: FXR:RXRa (NR concentration 270 nM, RXRa partner concentration 90 nM)
Method in brief: (§1)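 Custom Agilent 4×180K protein-binding microarrays carried double-stranded probes. Their 34-nt variable regions held direct-repeat seeds, single-nucleotide variants, half-site ablations and random human genomic background sequences. Arrays were incubated 1 h with ligand-free nuclear receptor dimers in PBS pH 7.4, 2% milk, 0.02% Triton X-100, 1 mM DTT, 0.2 mg/mL BSA and 0.4 mg/ml salmon testes DNA. Antibodies against each partner (one per run) detected binding, and scanned fluorescence was regression-normalized. Binding z-scores use random background probes as reference.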

[2] = system: LXRa:RXRa (NR concentration 270 nM, RXRa partner concentration 90 nM)
Method in brief: as §1

[3] = system: LXRa homodimer (NR concentration 270 nM)
Method in brief: as §1

[4] = system: LXRb:RXRa (NR concentration 270 nM, RXRa partner concentration 90 nM)
Method in brief: as §1

[5] = system: LXRb homodimer (NR concentration 270 nM)
Method in brief: as §1

[6] = system: PPARa:RXRa (NR concentration 270 nM, RXRa partner concentration 90 nM)
Method in brief: as §1

[7] = system: PPARg:RXRa (NR concentration 180 nM, RXRa partner concentration 90 nM)
Method in brief: as §1

[8] = system: PPARg:RXRa 270nM:90nM, anti-RXR (NR concentration 270 nM, RXRa partner concentration 90 nM)
Method in brief: as §1

[9] = system: PPARg:RXRa 30nM:10nM, anti-RXR (NR concentration 30 nM, RXRa partner concentration 10 nM)
Method in brief: as §1

[10] = system: PPARg:RXRa 90nM:30nM, anti-RXR (NR concentration 90 nM, RXRa partner concentration 30 nM)
Method in brief: as §1

| Sequence | PBM binding z-score [1] | PBM binding z-score [2] | PBM binding z-score [3] | PBM binding z-score [4] | PBM binding z-score [5] | PBM binding z-score [6] | PBM binding z-score [7] | PBM binding z-score [8] | PBM binding z-score [9] | PBM binding z-score [10] |
| --- | --- | --- | --- | --- | --- | --- | --- | --- | --- | --- |
| GGAACGAGAGCAAGTTGATAGCAGAGTTTGATGG | -0.63 | -0.766 | -0.719 | -0.852 | -1.03 | -0.523 | 0.39 | -0.573 | -0.225 | -0.721 |
| CCTTACGGGTCACTGACAGATTATAGCATTTGGA | 5.42 | 3.4 | 0.418 | 3.31 | 0.248 | 5.28 | 4.31 | 4.42 | 1.59 | 3.46 |
| AGAACGAGGGCAATGAGTTTATAGCACGGGTGGC | 0.163 | 0.317 | -0.472 | -0.145 | -0.322 | 1.25 | 1.55 | 0.876 | 0.119 | 0.36 |
| GGAACAAGGGCATTCGAGTTGATAGCATGGCGAT | 1.63 | 1.37 | 0.0326 | 0.349 | -0.333 | 1.16 | 0.807 | 0.531 | -0.0599 | 0.199 |
| TCATATAGGTAAACAGGTGAAAATCCGTAAGTTA | 1.24 | 1.11 | 0.438 | 1.28 | 0.151 | 2.23 | 2.95 | 3.15 | 4.38 | 3.6 |
| CCTAGCAGGCCAATCTGGATCACTCAAGGCTTGA | -0.3 | -0.327 | -0.53 | -0.467 | -0.696 | -0.131 | 0.141 | -0.529 | -0.702 | -0.514 |
| AGTCAAAGTTCAGGACGAGGTAAGGTAAAGCACG | 4.31 | 3.87 | 1.46 | 1.95 | 0.293 | 3.46 | 4.39 | 5.12 | 2.13 | 4.27 |
| CAGCCTAGGTCAGGTCCAGTATAGGAGGAACGTT | 1.07 | 0.851 | -0.352 | 0.578 | -1.03 | 1.24 | 0.465 | 0.541 | -0.0378 | 0.231 |
| TCTTGTAGATCCATAGAGGTTAAGAAAGTGCGCT | 0.485 | 3.32 | -0.138 | 1.43 | 0.453 | 1.16 | -0.272 | 1.18 | 2.32 | 1.65 |
| GGAACGAGGGCAAGTTGATACCAGAGTTTGATGG | 1.04 | 0.448 | -0.0805 | 0.373 | 0.0862 | 1.58 | 1.31 | 1.19 | 0.0746 | 0.594 |
| CATACAGGGTCAACTAGGCCAGAGTAGGGACGGC | 6.88 | 4.92 | 0.472 | 4.1 | 0.96 | 5.82 | 6.43 | 5.91 | 2.49 | 4.66 |
| TAGCCTAGGTCATGCGGGCCAGAATAGTGTCGGC | 4.39 | 3.19 | 0.255 | 1.79 | -0.467 | 3.93 | 2.58 | 2.53 | 0.103 | 1.54 |
| ATCTCTAGGTAACCAAGTTGAGTGAATGCCGAAC | 0.189 | 0.0773 | 0.252 | 0.0776 | 0.391 | 0.54 | 0.337 | 0.316 | -0.0449 | 0.238 |
| GGAACGAGGGCATGTTGATAGCAGAGTTTGATGG | 0.438 | -0.0957 | 0.0371 | 0.12 | -0.293 | 0.843 | 0.848 | 0.668 | 0.0112 | -0.104 |
| ACAGAAAGGTGAGTGAAGGTAACTCAGCTGGACG | 1.15 | 0.894 | -0.288 | 0.22 | -0.612 | 1.81 | 1.25 | 1.23 | 0.0865 | 0.656 |
| CCTGCTGGGCCAAAAAGGTCATTGATGCCGATAA | 3.7 | 4.03 | 2.82 | 4.04 | 0.015 | 4.34 | 1.24 | 2.72 | 0.205 | 1.65 |
| GCAGACAGGTGAAACGCAGGTTACTCAGGGTGGC | -0.0153 | 0.86 | -0.533 | 0.216 | -0.875 | 1.06 | 0.535 | 0.0459 | -0.6 | -0.266 |
| TATACAGGTTCAAAGGCCAGAGTACGAATGTCGA | 3.17 | 4.13 | 2.06 | 2.27 | 1.19 | 3.41 | 2.89 | 3.54 | 1.9 | 2.88 |
| TTAACAAGGTGAGCTGAGGTCGTTGATCCAACTC | 1.71 | 1.21 | -0.57 | 0.45 | -0.886 | 1.72 | 0.604 | 0.987 | 0.415 | 0.24 |
| GCTCGGAGGACAAGGGCAGAGCTTTGTCCGTAGA | -0.487 | -0.674 | -0.975 | -1.04 | -1.47 | -0.451 | -0.879 | -0.532 | -1.18 | -0.777 |
| TCTCGGAGGACACGAGGGTCAGAGCTTTCCAGAG | 0.856 | 0.365 | -0.438 | 0.47 | -1.32 | 1.46 | 0.145 | 1.07 | 1.75 | 1.17 |
| TAGCCTAGGTCATTAGGCCAGTATAGTACGCATC | 3.64 | 2.91 | 0.7 | 1.88 | 0.111 | 3.31 | 3.34 | 3.34 | 1.05 | 2.14 |
| ATACCAAGGTGATCGTGAGGTCCTTGATACTAAC | 0.569 | -0.0765 | -0.204 | 0.177 | -0.319 | 0.562 | 0.44 | 0.0314 | -0.102 | -0.134 |
| CCTACTGGGCCATCAGGGCATTGATATCAACGTT | -0.583 | -0.856 | -0.715 | -0.817 | -0.886 | 0.0503 | 1.16 | 1.68 | -0.00697 | 0.846 |
| CGGCCTAGGTCAGGGCCAGTATAGGAGGAACGTT | 1.39 | 0.731 | -0.463 | 0.402 | -1.29 | 1.83 | 0.691 | 0.462 | -0.446 | 0.244 |
